Source: PubChem BioAssay (several laboratories)
In the library only some 4.6% were active in any assay of this set; here they are far more common.
TIM10 inh – inhibits growth of TIM10 yeast strain; S. cerevisiae TIM10 strain growth, BacTiter-Glo luminescence, 24 h; inhibition, % at 10 µM; actives 1.4% (n = 330,000); AID 463195;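 active = inhibition of 40% or more at the single tested concentration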;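 note: wild-type TIM10 isogenic control strain grown at permissive 25 °C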
NLRP3 yeast inh – NALP3 inhibition in yeast. Yeast reconstituted NLRP3/ASC/caspase-1, beta-gal luminescence, 24 h. inhibition, % at 10 µM. actives 0.39% (n = 330,000). AID 2825;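 active = inhibition of 50% or more; inactive = inhibition below 50%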
SKKanGAS inh – blocks kanamycin growth of S. pyogenes SKKanGAS strain | inhibition, % at 7.5 µM | BacTiter-Glo, 6 h | actives 1.3% (n = 300,000);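 active = mean replicate score, as percent of positive control median, at least 50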;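 note: strain carries kanamycin resistance gene driven by streptokinase promoter and grows in 40 µg/ml kanamycin; loss of luminescence reflects streptokinase promoter inhibition or plain growth inhibition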
PfHsp90 yeast 2 – reduces growth (ATP signal) of yeast expressing P. falciparum Hsp90. S. cerevisiae expressing PfHsp90, BacTiter-Glo ATP, 48 h; yeast lacking PDR1 and PDR3 efflux regulators. inhibition, % at 9.4 µM. actives 0.32% (n = 310,000). AID 504621;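 active = every replicate shows inhibition above about 80%, whatever the replicate mean, limit read from the data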
tim23-1 inh – tim23-1 yeast growth inhibition. S. cerevisiae tim23-1 growth, BacTiter-Glo luminescence, 24 h. inhibition, % at 20 µM. actives 1.3% (n = 330,000);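 active = growth inhibition of the mutant yeast at or above 50%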;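 note: temperature-sensitive mutant grown at 25 °C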
tim10-1 inh – inhibits growth of tim10-1 mutant yeast | S. cerevisiae tim10-1 ts strain growth, BacTiter-Glo, 24 h | inhibition, % at 20 µM | actives 2.2% (n = 330,000);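 active = inhibition of at least 40%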;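 note: mutant grown at 25 °C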
Numbers stand for hits.

COc1ccc(OC)c(C(=O)NC(CC(N)=O)c2ccc(NCCN3CCCCC3)c([N+](=O)[O-])c2)c1 (centres undefined) was read as TIM10 inh inactive, NLRP3 yeast inh inactive, SKKanGAS inh inactive, PfHsp90 yeast 2 inactive, tim23-1 inh inactive and tim10-1 inh inactive.
CCC(NC(=S)NC1CCCCC1)c1ccc(C(C)C)cc1 (centres undefined) was read as TIM10 inh inactive, NLRP3 yeast inh inactive, SKKanGAS inh 64.9, tim23-1 inh inactive and tim10-1 inh inactive.
For O=C(NN1C(=O)/C(=C\c2ccc(O)c([N+](=O)[O-])c2)SC1=S)c1ccccc1Cl the results were TIM10 inh inactive, NLRP3 yeast inh inactive, SKKanGAS inh inactive, PfHsp90 yeast 2 104.2, tim23-1 inh inactive and tim10-1 inh inactive.
`CC1CCC(N2CCNCC2)CC1` (centres undefined) gave TIM10 inh inactive, NLRP3 yeast inh inactive, SKKanGAS inh inactive, PfHsp90 yeast 2 inactive, tim23-1 inh inactive and tim10-1 inh inactive.
`Clc1ccccc1OCCCCn1ccnc1` gave TIM10 inh inactive, NLRP3 yeast inh inactive, SKKanGAS inh 59, PfHsp90 yeast 2 inactive, tim23-1 inh inactive and tim10-1 inh inactive.
O=C(COc1ccc(-c2ccccc2)cc1)N/N=C/c1cc(O)ccc1Br was read as TIM10 inh inactive, NLRP3 yeast inh inactive, SKKanGAS inh 98.2, PfHsp90 yeast 2 inactive, tim23-1 inh inactive and tim10-1 inh inactive.
C/C(=N\Nc1ncnc2sc(C)c(C)c12)c1ccccn1 was read as TIM10 inh inactive, NLRP3 yeast inh inactive, SKKanGAS inh inactive, PfHsp90 yeast 2 104, tim23-1 inh inactive and tim10-1 inh inactive.
Screening c1ccc(-c2nc(-c3cccs3)[nH]c2-c2ccccc2)cc1 returned TIM10 inh inactive, NLRP3 yeast inh inactive, SKKanGAS inh inactive, PfHsp90 yeast 2 inactive, tim23-1 inh inactive and tim10-1 inh inactive.
For O=C(Nc1cccc(-c2ccc(N3CCOCC3)nn2)c1)c1ccccc1Cl the results were TIM10 inh inactive, NLRP3 yeast inh inactive, SKKanGAS inh 50.4, tim23-1 inh inactive and tim10-1 inh inactive.
For N#CCC(=O)Nc1ccc(C(=O)OC(C(=O)Nc2cc(C(F)(F)F)ccc2Cl)c2ccccc2)cc1 (centres undefined) the results were TIM10 inh inactive, NLRP3 yeast inh inactive, SKKanGAS inh 61.4, PfHsp90 yeast 2 inactive, tim23-1 inh inactive and tim10-1 inh inactive.
Cn1c(-c2ccccc2)n[nH]c1=S was read as TIM10 inh inactive, NLRP3 yeast inh inactive, SKKanGAS inh inactive, PfHsp90 yeast 2 inactive, tim23-1 inh inactive and tim10-1 inh inactive.
Screening C=CCSc1nc(-c2ccccc2)c2cc(Cl)ccc2n1 returned TIM10 inh inactive, NLRP3 yeast inh inactive, SKKanGAS inh 57, tim23-1 inh inactive and tim10-1 inh inactive.
Cn1c(N)c(C(=O)COC(=O)Cc2ccc(Cl)cc2Cl)c(=O)n(C)c1=O was read as TIM10 inh inactive, NLRP3 yeast inh inactive, PfHsp90 yeast 2 inactive, tim23-1 inh inactive and tim10-1 inh inactive.
Screening Cc1ccc(C(=O)O/N=C(\N)c2ccc(Br)cc2)cc1 returned TIM10 inh inactive, NLRP3 yeast inh inactive, SKKanGAS inh inactive, PfHsp90 yeast 2 inactive, tim23-1 inh inactive and tim10-1 inh inactive.
Screening O=c1ccn(CCCBr)c(=O)[nH]1 returned TIM10 inh inactive, NLRP3 yeast inh inactive, SKKanGAS inh inactive, PfHsp90 yeast 2 inactive, tim23-1 inh inactive and tim10-1 inh inactive.
Screening CCCCC(=O)NC(=S)Nc1cccc(NC(=O)c2ccccc2)c1 returned TIM10 inh inactive, NLRP3 yeast inh inactive, SKKanGAS inh inactive, PfHsp90 yeast 2 inactive, tim23-1 inh inactive and tim10-1 inh inactive.
For CC1(C)CCCN(C(=O)N2c3ccccc3Sc3ccccc32)C1 the results were TIM10 inh inactive, NLRP3 yeast inh inactive, SKKanGAS inh 80, PfHsp90 yeast 2 inactive, tim23-1 inh inactive and tim10-1 inh inactive.
`O=C(NNC1=C(C(=O)C(F)(F)F)CCC1)c1ccccc1O` gave TIM10 inh inactive, NLRP3 yeast inh inactive, SKKanGAS inh 87.0, PfHsp90 yeast 2 inactive, tim23-1 inh inactive and tim10-1 inh inactive.
For CC1=NOC(=O)/C1=C\c1ccc(-c2ccc(Br)cc2C(=O)O)o1 the results were TIM10 inh inactive, NLRP3 yeast inh inactive, SKKanGAS inh inactive, PfHsp90 yeast 2 inactive, tim23-1 inh inactive and tim10-1 inh inactive.
For COc1ccc(C(=O)Nc2cccc(-c3ccc(N4CCOCC4)nn3)c2)cc1 the results were TIM10 inh inactive, NLRP3 yeast inh inactive, SKKanGAS inh 52.5, tim23-1 inh inactive and tim10-1 inh inactive.
`Cc1cccc(/C=C2/S/C(=N/N=C3\CC4CCC3(C)C4(C)C)NC2=O)c1` (centres undefined) gave TIM10 inh inactive, NLRP3 yeast inh inactive, SKKanGAS inh 125, PfHsp90 yeast 2 inactive, tim23-1 inh inactive and tim10-1 inh inactive.
COc1cccc(N2C(=NC(=O)CCc3ccccc3)SC3CS(=O)(=O)CC32)c1 (centres undefined) was read as TIM10 inh inactive, NLRP3 yeast inh inactive, SKKanGAS inh inactive, PfHsp90 yeast 2 inactive, tim23-1 inh inactive and tim10-1 inh inactive.
`CCOc1ccc(NC(=S)N=Nc2c(O)[nH]c3ccccc23)cc1` gave TIM10 inh inactive, NLRP3 yeast inh inactive, SKKanGAS inh 101, PfHsp90 yeast 2 inactive, tim23-1 inh inactive and tim10-1 inh inactive.
For O=C(/C=C/c1ccc(Br)cc1)NC(=S)NNC(=O)c1ccco1 the results were TIM10 inh inactive, NLRP3 yeast inh inactive, SKKanGAS inh 106.0, PfHsp90 yeast 2 inactive, tim23-1 inh inactive and tim10-1 inh inactive.
CCCCCCCCOC(=O)C1=C(C)Nc2nnnn2C1c1cccs1 (centres undefined) was read as TIM10 inh inactive, NLRP3 yeast inh inactive, SKKanGAS inh 107.5, PfHsp90 yeast 2 inactive, tim23-1 inh inactive and tim10-1 inh inactive.
For CCOC(=O)N1CCN(C(=O)c2ccc3c(=O)n(CCC4=CCCCC4)c(=S)[nH]c3c2)CC1 the results were TIM10 inh inactive, NLRP3 yeast inh inactive, SKKanGAS inh 67, PfHsp90 yeast 2 inactive, tim23-1 inh inactive and tim10-1 inh inactive.
For c1ccc(Nc2nc3ccccc3[nH]2)nc1 the results were TIM10 inh inactive, NLRP3 yeast inh inactive, SKKanGAS inh 62, PfHsp90 yeast 2 inactive, tim23-1 inh inactive and tim10-1 inh inactive.
`O=C(NCCOc1cccnc1)C1CCC(=O)N(Cc2ccccc2F)C1` (centres undefined) gave TIM10 inh inactive, NLRP3 yeast inh inactive, SKKanGAS inh inactive, PfHsp90 yeast 2 inactive, tim23-1 inh inactive and tim10-1 inh inactive.
For COc1cccc(NC(=S)N(CCC(C)C)C2CCN(C(C)=O)CC2)c1 the results were TIM10 inh inactive, NLRP3 yeast inh inactive, SKKanGAS inh inactive, PfHsp90 yeast 2 inactive, tim23-1 inh inactive and tim10-1 inh inactive.
Screening Cc1cc(N2C(=O)C(O)=C(C(=O)c3cc4ccccc4o3)C2c2ccc(Br)cc2)no1 (centres undefined) returned TIM10 inh inactive, NLRP3 yeast inh inactive, SKKanGAS inh 87, PfHsp90 yeast 2 inactive, tim23-1 inh inactive and tim10-1 inh inactive.
O=C(O)c1cccc(NN=C2c3ccccc3-c3ccccc32)c1 was read as SKKanGAS inh inactive and PfHsp90 yeast 2 105.7.
